# Laboratory results reported in PubChem BioAssay.
# “And” between values parts separate entries of the source, which are not always exact repeats. Equal values may be shown once. Inconclusive results are not listed. The source made the active and inactive calls. Cut-off read from the data, not from the text of the source, unless noted: active = inhibition above about 80%; inactive = the rest.
# Assays:
# [1] = ICB984 medulloblastoma cell growth inhibition, synergistic combos for chromothripsis tumors, cisplatin or BGB combos (AID 1671451); conditions: ICB984 medulloblastoma cells, drug combinations, measured here: 5 uM single agent, at 5 µM, stronger effect = higher value;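 note: cells exposed for 96 hours before readout; 0% = vehicle DMSO and 100% = killing by high DMSO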
# [2] = LFS_MB_1R medulloblastoma cell growth inhibition, synergistic combos for chromothripsis tumors, cisplatin or BGB combos (AID 1671452); conditions: LFS_MB_1R medulloblastoma cells, stronger effect = higher value;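 note: cells exposed for 96 hours before readout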
# [3] = HTB85 osteosarcoma cell growth inhibition, synergistic combos for chromothripsis tumors, BGB or cisplatin IC20 combos (AID 1671453); conditions: HTB85 osteosarcoma cells, drug combinations, stronger effect = higher value;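 note: cells exposed for 96 hours before readout; 0% = vehicle DMSO and 100% = high DMSO killing control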
# [4] = MDA-MB-436 breast carcinoma cell growth inhibition, synergistic combos for chromothripsis tumors, BGB or cisplatin combos (AID 1671458; call rule not given here;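 note: cells exposed for 96 hours; 0% = vehicle DMSO and 100% = killing by high DMSO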); conditions: MDA-MB-436 breast carcinoma growth inhibition, drug combinations, stronger effect = higher value
# [5] = growth inhibition of BT084 medulloblastoma cells, cell-based, ICGC_MB145, cisplatin and BGB IC40 combos (AID 1671461); conditions: drug combinations, stronger effect = higher value;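 note: cells exposed to drugs for 96 hours; 0% = vehicle DMSO and 100% = high DMSO full killing control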
# [6] = growth inhibition of RCMB18 medulloblastoma cells, cell-based, cisplatin and BGB IC40 combos (AID 1671462); conditions: stronger effect = higher value;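 note: cells exposed to compound for four days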
# [7] = growth inhibition of CRL1545 osteosarcoma cells, cell-based, cisplatin and BGB IC20 combos (AID 1671464); conditions: stronger effect = higher value;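 note: cells exposed to compound for 96 hours before readout; 0% = vehicle DMSO and 100% = high DMSO killing control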
# [8] = growth inhibition of DIPG glioma cells, dose response, cell-based, SU-DIPG-XIII, MIPE4.0, CellTiter-Glo, qHTS (AID 1347061; cut-off not given, nearly all actives have AC50 up to about 37 µM;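 note: cells exposed to compound for 48 hours before readout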); conditions: SU-DIPG-XIII viability, CellTiter-Glo ATP luminescence
# [9] = growth inhibition of DIPG glioma cells, dose response, cell-based, SU-DIPG-IV, MIPE4.0, CellTiter-Glo, qHTS (AID 1347063; cut-off not given, nearly all actives have AC50 up to about 30 µM;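 note: compound exposure lasted 48 hours before the viability readout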); conditions: SU-DIPG-IV viability, CellTiter-Glo ATP luminescence
# [10] = viability loss in pontine glioma line – cell-based, SU-DIPG-XXV, MIPE5.0, CellTiter-Glo, qHTS, dose response (AID 1347065; cut-off not given, nearly all actives have AC50 up to about 26 µM;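 note: cells exposed to compound for 48 hours before ATP readout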); conditions: CellTiter-Glo ATP luminescence
# [11] = SU-DIPG-XXV glioma cell viability, MIPE5.0 library, qHTS (AID 1347068; cut-off not given, nearly all actives have IC50 up to about 30 µM;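 note: cells exposed to compound for 48 hours before viability readout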)
# [12] = sensitizers of A549 cells to miR-34 induction, primary screen, imaging, A549 dox-inducible miR-34, nuclei and caspase counts (AID 1347080;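 active = compounds whose cell count with miR-34 switched on is under 0.7 times the count with it off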); conditions: A549 miR-34 inducible, Hoechst nuclei count, 48 h
# [13] = survival rescue of mitochondrial mutant cells in low glucose, primary screen, MELAS cybrids, Rieske KO mouse fibroblasts, CellTiter-Glo (AID 1508586;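 active = mean z-score across replicates of 1.96 or higher in either the MELAS or the Rieske mutant cell line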;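 note: z relative to plate mean and SD of compound and empty wells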)
# [14] = growth inhibition of DIPG glioma cells, dose response, cell-based, JHH-DIPG-1, MIPE4.0, CellTiter-Glo, qHTS (AID 1347062; cut-off not given, nearly all actives have AC50 up to about 27 µM); conditions: JHH-DIPG-1 viability, CellTiter-Glo ATP luminescence
# [15] = SU-DIPG-VI glioma cell viability, MIPE4.0 library, CellTiter-Glo luminescence, qHTS (AID 1347066; cut-off not given, nearly all actives have AC50 up to about 30 µM;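 note: cells exposed to compound for 48 hours before readout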); conditions: CellTiter-Glo ATP luminescence
# [16] = JHH-DIPG-1 glioma cell viability, MIPE5.0 library, CellTiter-Glo luminescence, qHTS (AID 1347067; cut-off not given, nearly all actives have AC50 up to about 26 µM;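 note: cells exposed to compound for 48 hours before readout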); conditions: JHH-DIPG-1 glioma viability, CellTiter-Glo ATP luminescence
# [17] = measured here: combination with cisplatin, at 0.5 µM
# [18] = stronger effect = lower value, cell number ratio, induced over uninduced
# [19] = measured here: relative caspase fold change +Dox/-Dox
# [20] = measured here: total cells with miR-34 induction, stronger effect = lower value
# [21] = measured here: total cells without miR-34 induction
# [22] = MELAS cybrid survival, CellTiter-Glo 48 h, stronger effect = higher value
# [23] = Rieske KO mouse fibroblast survival, CellTiter-Glo 72 h
structure (smiles),measurement,setting,value
CC(C)(C)OC(=O)Nc1ccc(-c2cc(C(=O)NCCCCCCC(=O)NO)no2)cc1,inhibition,[1],-17.6% and -12.3%
same,inhibition,[2]; at 0.5 µM,-23.9% (inactive) and 0.63% (inactive)
same,inhibition,"[2]; measured here: combination with BGB IC40, at 0.05 µM",-39.1% and -9.87%
same,inhibition,[2]; [17],-43.1% and 4.1%
same,inhibition,"[2]; measured here: combination with cisplatin, at 5 µM",61.5% and 70.7%
same,inhibition,[3]; at 0.5 µM,-17.8% (inactive) and -4.69% (inactive)
same,inhibition,"[3]; measured here: with BGB IC20, at 0.5 µM",-25.7% and -17.1%
same,inhibition,"[3]; measured here: with BGB IC20, at 5 µM",49.9% and 86.7%
same,inhibition,"[3]; measured here: with cisplatin IC20, at 0.5 µM",-5.92% and 8.08%
same,inhibition,"[3]; measured here: with cisplatin IC20, at 5 µM",62.7% and 92.5%
same,inhibition,"[3]; single agent, at 5 µM",77.5% and 87.2%
same,inhibition,[4]; at 0.5 µM,-5.18% (inactive) and -14.7% (inactive)
same,inhibition,"[4]; measured here: BGB combination, at 0.5 µM",-6.05% and -29.4%
same,inhibition,"[4]; measured here: BGB combination, at 5 µM",54.7% and 62.5%
same,inhibition,"[4]; measured here: cisplatin combination, at 0.5 µM",-18.7% and -11.1%
same,inhibition,"[4]; measured here: cisplatin combination, at 5 µM",56.9% and 63%
same,inhibition,[5]; at 0.5 µM,9.8% (inactive) and 2.37% (inactive)
same,inhibition,"[5]; cisplatin combination, at 0.5 µM",8.11% and 13.2%
same,inhibition,"[5]; cisplatin combination, at 5 µM",29.8% and 83.8%
same,inhibition,"[5]; measured here: BGB IC40 combination 0.05 uM, at 0.05 µM",-31% and -31.3%
same,inhibition,"[5]; single agent, at 5 µM",33.2% and 32%
same,inhibition,[6]; at 0.5 µM,-13.3% (inactive) and 2% (inactive)
same,inhibition,"[6]; cisplatin combo, at 5 µM",55.6% and 86.3%
same,inhibition,"[6]; measured here: BGB IC40 combination, at 0.05 µM",43.9% and -7.68%
same,inhibition,[6]; [17],-24.8% and 36.6%
same,inhibition,"[6]; single agent, at 5 µM",42.9% and 30.3%
same,inhibition,[7]; at 0.5 µM,51.1% (inactive) and 53.4% (inactive)
same,inhibition,"[7]; measured here: with BGB IC20 combination, at 0.5 µM",34.6% and 54.1%
same,inhibition,"[7]; measured here: with cisplatin IC20 combination, at 0.5 µM",58.7% and 53.1%
same,inhibition,"[7]; single agent, at 0.05 µM",-13.9% and 7.41%
same,inhibition,"[7]; single agent, at 5 µM",94% and 95%
CCCCOc1c(C(=O)c2c(F)cc(C)cc2F)cnc2n[nH]cc12,outcome,[8],inactive
same,AC50,[9],4.18 µM (active)
same,AC50,[10],1.66 µM (active)
same,IC50,[11],3.72 µM (active)
same,fold change,[12]; [18],1.03 (inactive)
same,fold change,[12]; [19],0.597
same,cell count,[12]; [20],1950
same,cell count,[12]; [21],1900
same,z-score,[13]; [22],0.523 (inactive)
same,z-score,[13]; [23],-1.74
COc1ccc(Cn2ccc3ccc(C(=O)NO)cc32)cc1,outcome,[14],inactive
same,outcome,[9],inactive
same,outcome,[10],inactive
same,outcome,[15],inactive
same,outcome,[16],inactive
same,fold change,[12]; [18],0.793 (inactive)
same,fold change,[12]; [19],0.954
same,cell count,[12]; [20],5300
same,cell count,[12]; [21],6690
same,z-score,[13]; [22],-0.343 (inactive)
same,z-score,[13]; [23],0.636
